Assay results as given in PubChem BioAssay AID1825 (The Scripps Research Institute Molecular Screening Center, 2009).
Out of some 290,000 compounds screened, about 2,300 (0.79%) were called active. Rule as the data show it: active = inhibition above about 22%; inactive = the rest. This excerpt belongs to a sample that is enriched for actives.

test: cytotoxicity in IEC-6 intestinal epithelial cells, primary screen, cytotoxicity control for KLF5 inhibitor project, cell-based, luminescence (AID 1825); conditions: IEC-6 cytotoxicity, luminescence viability; at 5 µM; active compounds read high;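 also: 0% = plate median of test compound wells and 100% = cytotoxic reference compound wells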

| SMILES | inhibition |
| --- | --- |
| C/C(=N\NC(=O)c1ccccc1F)c1ccccn1 | 29.2% (active) |
| CCC1=Nc2cc(C(=O)NCCN3CCCC3)ccc2Sc2ccc(C)cc21 | 2.7% (inactive) |
| O=C(Nn1cc(C(=O)N2CCN(c3ccccc3F)CC2)c2ccccc2c1=O)c1cnccn1 | 23.7% (active) |
| COc1ccc(CNS(=O)(=O)c2ccc(-c3cnc(C4CC4)o3)cc2)cc1 | -1.9% (inactive) |
| COC(=O)CNC(=O)c1ccccc1F | -2.1% (inactive) |
| O=c1ccc2cc(S(=O)(=O)NCCCc3ccccc3)ccc2[nH]1 | -3.7% (inactive) |
| Cc1ccc(NC(=O)CN(C)C(=O)c2ccc(Br)o2)cc1 | -4.8% (inactive) |
| COc1ccccc1CCNC(=O)c1c(C)nn(CC(C)C)c1Cl | -4.6% (inactive) |
| CC(C)(C)Nc1nc(-c2ccccn2)nc2ccccc12 | 91.3% (active) |
| O=C(Nc1cccc(NC(=O)c2ccccc2[N+](=O)[O-])c1)c1ccccc1Cl | 8% (inactive) |
| O=C1C(Cc2ccc(O)cc2)NC(=S)N1Cc1ccccc1 (stereo not given) | -3.3% (inactive) |
| Cc1nc2nc(C)c(NS(=O)(=O)c3ccc(C(C)(C)C)cc3)c(=O)n2[nH]1 | 1.1% (inactive) |
| CCC(=C/c1sc2ccc3ccccc3c2[n+]1C)/C=C1\Sc2ccc3ccccc3c2N1C | 32.2% (active) |
| Cc1ccc([N+](=O)[O-])cc1S(=O)(=O)N1CCCN(C)CC1 | 3.1% (inactive) |
| O=C(CN1C(=O)C2C3C=CC(C3)C2C1=O)NCCc1ccccc1Cl (stereo not given) | -1.9% (inactive) |
| CCN1/C(=C\c2ccc3ccccc3[n+]2CC)Sc2cc(C)ccc21 | 54.6% (active) |
| COc1ccc(N2C(=O)C(Cc3ccccc3)NC2=S)cc1 (stereo not given) | 3.8% (inactive) |
| C[C@@H]1C[C@@H]2O[C@H]2/C=C\C=C\C(=O)Cc2c(Cl)c(O)cc(O)c2C(=O)O1 | 44.5% (active) |
| CSCc1nnc(NC(=O)c2ccc(S(=O)(=O)N3CCCCC3C)cc2)o1 (stereo not given) | -0.9% (inactive) |
| CCn1c(SCC(=O)NC2=NCCS2)nnc1C(C)NC(=O)c1ccccc1F (stereo not given) | 0.1% (inactive) |
| COc1ccc2cc(S(=O)(=O)Nc3ccccn3)ccc2c1 | 1.9% (inactive) |
| CCOc1ccccc1NC(=S)NC(=O)CCc1ccccc1 | -2.9% (inactive) |
| Cc1oc2cc3oc(=O)ccc3cc2c1C | 3.1% (inactive) |
| O=C(COc1ccc(Cl)cc1)Nc1ccc2oc(=O)ccc2c1 | -4.8% (inactive) |

| SMILES | inhibition |
| --- | --- |
| Cc1ccc(OCCOc2cccc(/C=N/NC(N)=O)c2)cc1 | 3.9% (inactive) |
| Oc1cccc(/C=N/Nc2ccc(Cl)nn2)c1O | 99.5% (active) |
| N#CCc1ccc(NC(=O)c2ccccc2C(=O)Nc2ccc(CC#N)cc2)cc1 | -5.3% (inactive) |
| CNC(=O)C1CCN(S(=O)(=O)c2c(C)noc2/C=C/c2cccc(C)c2)CC1 | -7.8% (inactive) |
| NC(=O)CSc1nnc(NC(=O)c2ccc(Br)o2)s1 | -5.8% (inactive) |
| COc1ccc2c(c1OC)C(=O)OC2Nc1nc(-c2ccccc2)cs1 (stereo not given) | 21.9% (active) |
| CN(CC(=O)O)S(=O)(=O)c1ccc2oc3ccccc3c2c1 | -1.3% (inactive) |
| CCOc1ccc(S(=O)(=O)Nc2ccc(OC)nc2)cc1 | 6.1% (inactive) |
| COCCNc1ncnc2c1nc1n2CCCC1 | 2.4% (inactive) |
| O=c1cc(-c2ccccc2)[nH]c2cc(F)ccc12 | 80.7% (active) |
| COc1ccc(Oc2cn[nH]c2-c2ccc(OC)cc2O)cc1 | 0% (inactive) |
| O=S(=O)(c1ccc(Br)cc1)N1CCC(c2nc3ccccc3[nH]2)CC1 | 43.7% (active) |
| O=C(CN1CCN(Cc2ccccc2)CC1)Nc1ccc(F)c(F)c1 | 6.7% (inactive) |
| CCC(CC)c1nnc(NC(=O)C2CCN(C(=O)c3ccco3)CC2)s1 | -0.9% (inactive) |
| CCc1nn(CCCC(=O)Nc2ccc(C)c(C)c2)c(=O)c2cc3occc3n12 | -1.7% (inactive) |
| Fc1ccc(-n2c(Cc3ccccc3)nnc2SCc2nc(-c3ccc(Cl)cc3)no2)cc1 | -0.4% (inactive) |
| CCCC1=Nc2cc(C(=O)NCCN3CCCC3)ccc2Sc2ccccc21 | -2.7% (inactive) |
| CC(C)C(=O)Nc1c2c(nn1-c1ccccc1)CSC2 | -4.2% (inactive) |
| CC(C)[C@@H]1COC(c2cccc(C3=N[C@H](C(C)C)CO3)c2)=N1 | 2.1% (inactive) |
| Cc1ccc(C)c(Cn2cnc3c(oc4ccccc43)c2=O)c1 | 19.8% (inactive) |
| CSc1ccccc1OCc1cc(C(=O)N2C[C@H]3CC[C@H]2C3)no1 | 1.9% (inactive) |
| Cc1cnc(NC(=O)c2ccc(Cl)nc2)s1 | -6.8% (inactive) |
| COc1ccc(NC(=O)c2cc(-c3ccc(C)cc3)on2)cc1 | 2.3% (inactive) |
| CCOC(=O)N1CCN(C(=O)c2cn(C)c3ccc(S(=O)(=O)N(CC)CC)cc3c2=O)CC1 | -5.4% (inactive) |

| SMILES | inhibition |
| --- | --- |
| Clc1ccc(N/N=C/c2cccs2)nn1 | -1.4% (inactive) |
| O=C(Nn1cnnc1)c1cc(Cl)ccc1Cl | 1.3% (inactive) |
| Cc1ccc(-c2nn(-c3ccccc3)cc2/C=C2\SC(=S)N(CCCCCC(=O)O)C2=O)o1 | -8.8% (inactive) |
| Cc1nc2ccccc2c(=O)n1Cc1ccc([N+](=O)[O-])cc1 | -1.7% (inactive) |
| O=C(Nc1ccccc1Cl)Nc1cccc2cccnc12 | 3.4% (inactive) |
| Cc1[nH]n(-c2ccccc2)c(=O)c1/C=N/NC(=O)c1ccoc1C | 1.8% (inactive) |
| O=C(c1ccc(S(=O)(=O)N2CCCC2)cc1)N1CCN(c2ccccc2F)CC1 | 2.3% (inactive) |
| CCOc1ccccc1NC(=O)Cn1nnc(C(=O)NCc2cccs2)c1N | 84.2% (active) |
| O=[N+]([O-])c1ccccc1S(=O)(=O)Nc1cccc2cccnc12 | 55.6% (active) |
| CSc1ccc(/C=N\NC(=O)COc2ccc(Cl)cc2Br)cc1 | 7.1% (inactive) |
| O=C(NCCc1ccccn1)c1cccnc1Oc1ccc(Cl)cc1 | 5% (inactive) |
| COc1ccc(S(=O)(=O)Nc2ccc3c(c2)OCO3)cc1Cl | 0.7% (inactive) |
| Cc1cc(C)n2nc(SCC(N)=O)nc2n1 | 4.6% (inactive) |
| Cc1cnc(NC(=O)c2ccccn2)s1 | 8.9% (inactive) |
| Cc1ccc(-c2cc(C(=O)NCC3CCCO3)c3ccccc3n2)o1 (stereo not given) | -6% (inactive) |
| C/C(=N\NC(=O)CNc1cccc2ccccc12)c1ccc(Br)s1 | 0.2% (inactive) |
| COC(=O)Nc1nc2ccc(Sc3ccccc3)cc2[nH]1 | 81.4% (active) |
| CCSc1nnc(-c2cc3c(s2)-c2ccccc2CC3)o1 | 5.3% (inactive) |
| Cc1ccc(S(=O)(=O)C2(S(=O)(=O)c3ccc(C)cc3)CCCC2)cc1 | 45.6% (active) |
| COc1ccc(N2CCN(C(=O)[C@@H](NC(=O)c3cc(OC)cc(OC)c3)C(C)C)CC2)cc1 | -4.9% (inactive) |
| CCCC1=Nc2cc(C(=O)NCc3ccco3)ccc2Sc2ccccc21 | 62.9% (active) |
| CCOC(=O)C(=Cc1ccccc1OC)C(=O)OCC | -0.6% (inactive) |
| Cc1nnc(NC(=O)Nc2ccc(Cl)c(Cl)c2)s1 | 4.3% (inactive) |
| COc1ccc(-c2cn(-c3ccc(OC)cc3)c(=S)[nH]2)cc1 | -3.2% (inactive) |

| SMILES | inhibition |
| --- | --- |
| COc1ccc(/C=C(\C#N)c2c[nH]c3ccccc23)cc1 | 86.1% (active) |
| CCCOn1c(-n2nc(C)cc2C)nc2ccccc2c1=O | 54.7% (active) |
| COc1ccc(CCNS(=O)(=O)c2cn(C)nc2C)cc1 | 3% (inactive) |
| Cc1cccc(NC(=O)c2sc(-c3ccccc3)nc2-c2ccc([N+](=O)[O-])cc2)c1 | -10% (inactive) |
| O=S(=O)(NC1CCCC1)c1ccc(-n2cnnn2)cc1 | -0.4% (inactive) |
| CN(NC(=O)c1ccccc1)c1nc2ccccc2nc1C(F)(F)F | -0.3% (inactive) |
| Cc1cc(C(=O)N/N=C\C(Br)=C\c2ccccc2)c(C)o1 | 11.7% (inactive) |
| O=C(/C=C/Sc1ncn[nH]1)c1ccc(Cl)cc1 | 96.3% (active) |
| Cc1cc(C(C)(C)C)n2nc(C)c(-c3ccccc3)c2n1 | 0.2% (inactive) |
| COc1ccc(C(=O)NCC(=O)N/N=C/c2cccnc2)cc1 | 3.2% (inactive) |
| Cc1nc2ccccc2n1CC(O)c1ccccc1 (stereo not given) | 0% (inactive) |
| CCN1CCN(CCNC(=O)c2ccc(/C=C3/Sc4ccccc4N(Cc4cccc(C)c4)C3=O)cc2)CC1 | 7.2% (inactive) |
| Cc1nc2sccn2c(=O)c1S(=O)(=O)NCCc1ccccc1 | -0.1% (inactive) |
| CC1(C)Cc2cccc(OCC(=O)N3CCN(c4ccc([N+](=O)[O-])cc4)CC3)c2O1 | 4.2% (inactive) |
| O=C(CSc1nnc(CNC(=O)c2ccc(F)cc2)o1)Nc1ccc2c(c1)OCO2 | 8.3% (inactive) |
| CCOc1ccccc1NC(=O)Cc1cccs1 | -0.9% (inactive) |
| CCN(C(=O)COC(=O)c1ccc(COc2ccc3c(C)cc(=O)oc3c2)cc1)C1CCS(=O)(=O)C1 (stereo not given) | -1.8% (inactive) |
| O=C(Nc1ccc(Br)cn1)c1ccc([N+](=O)[O-])o1 | 16.7% (inactive) |
| CCC1CCCCN1C(=O)CSc1nc2c(c(=O)n1C)SC(C)C2 (stereo not given) | 0% (inactive) |
| CC(=O)Nc1ccc(Nc2ncnc3c2nnn3Cc2ccccc2Cl)cc1 | 1.1% (inactive) |
| Cc1ccc(Cl)cc1NC(=O)C1CCCN(c2cnccn2)C1 (stereo not given) | -2.8% (inactive) |
| Cc1onc(NC(=O)c2ccc([N+](=O)[O-])o2)c1Br | 46.1% (active) |
| O=C(NCCCN1CCOCC1)c1cc(-c2cccc(O)c2)on1 | -0.6% (inactive) |
